In PubChem BioAssay AID1347076 (National Center for Advancing Translational Sciences (NCATS), 2019):
The whole screen tested about 400,000 compounds, of which about 13,000 (3.2%) were called active. Inconclusive results (about 18%) are left out. What follows is part of a selection rich in actives, with near analogues and random picks from the rest. Values without a mark were called inactive. Calls follow the shape of the dose curve; as a rule, active = well fitted cell-killing curve with a large enough effect; inconclusive = small, poorly fitted or top-dose-only effect, or effect the other way; inactive = flat fitted curve, though single readings scatter.

Assay: qHTS assay for MDR1-selective chemotherapeutics: Primary screen using the drug-selected MDR subline cells KB-V1; also: nearly all actives have a fitted effect of over 60% in size
Conditions: KB-V1 MDR cells viability, CellTiter-Glo, 72 h; series mostly up to 46.1 µM; activity change, negative = cytotoxicity: at the top concentration
Summary of the method: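 KB-V1 MDR subline cells in DMEM (phenol-red free, 10% FBS) exposed to compounds in qHTS concentration series for 72 h at 37 degrees C. Viability read by CellTiter-Glo luminescence; concentration-effect curves fitted after normalization and correction.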
% is scaled to controls: 0 for no effect and ±100 for the full control effect; potency is read from the fitted curve at half-maximal effect.

Structure (SMILES) | activity change, negative = cytotoxicity [%] | Potency
COC(=O)C1=CN(c2c(C)cc(C)cc2C)C(N)=C(C#N)C1c1cccc(F)c1 (centres undefined) | -19.9 | 
CS(=O)(=O)N(Cc1nc2sc3c(c2c(=O)[nH]1)CCCC3)C1CCCCC1 |  | 16.4 µM (active)
COc1cccc(NC(=O)N(C)C[C@@H]2Oc3ncc(Br)cc3C(=O)N([C@@H](C)CO)C[C@H]2C)c1 | -16.2 | 
CCCCCc1c(Cc2ccccc2)ncn1CCc1ccccc1OC | -27.9 | 
c1c2c(cc3sc(N4CCCCC4)nc13)OCCO2 |  | 20.6 µM (active)
Cc1cc(C)c2cc(C#N)c(N3CCNCC3)nc2c1 | 0.402 | 
COc1ccc2oc(-c3ccc(C)c(NC(=O)c4sc5ccccc5c4Cl)c3)nc2c1 | 11.6 | 
O=S(=O)(NCCc1csc(-c2ccccc2)n1)c1cccnc1 | -8.15 | 
CCOC(=O)N1CCN(C(=O)COc2ccc(Cl)cc2C)CC1 | 0 | 
Cc1ccc(Cc2c(-c3ccc(Cl)cc3)nc3c4ccccc4ccn23)cc1 | 0 | 
COc1ccc(C(=O)N[C@H](C(=O)NCc2ccccc2)C(C)C)cc1 | 0 | 
CCn1c2c(c(=O)n3ncc(C(=O)N4CCN(c5ccccc5)CC4)c13)CN(Cc1ccc(OC)cc1)CC2 | -27.7 | 
COc1cc(C(O)c2nc(-c3cnn(C)c3)cs2)ccc1F (centres undefined) | -7.75 | 
Cc1onc(-c2ccccc2)c1C(=O)NNC(=S)NC(=O)c1ccc(F)cc1 | -9.36 | 
Cc1ccc(Cc2nc3ccccc3nc2SCC(=O)Nc2cccc(C(F)(F)F)c2)cc1 | 0 | 
Cn1cccc1/C=N/NC(=O)CNc1cccc2ccccc12 | -5.81 | 
CCOc1ccc(S(=O)(=O)Nc2ccc(OC)nc2)cc1 | -0.792 | 
NC(=O)C1CCN(c2ncc(-c3ccc(Cl)cc3)s2)CC1 | 13.3 | 
N#Cc1ccc(-c2nc3c(Cl)cc(C(F)(F)F)cn3c2Cc2ccccc2C(F)(F)F)cc1 | -4.42 | 
COc1ccc(C(C(=O)NC2CCCCC2)N(C(=O)CCl)c2ccccc2Cl)cc1 (centres undefined) | 0 | 

Structure (SMILES) | activity change, negative = cytotoxicity [%] | Potency
CCOC(=O)c1cc2cc(C)ccc2[nH]1 | 0.803 | 
CCN(c1ccccc1)S(=O)(=O)c1ccc(NC(=O)C(C)(C)C)cc1 |  | 11.6 µM (active)
COc1c(C)cc(C(O)c2ncc(-c3cccc(C(F)(F)F)c3)[nH]2)cc1C (centres undefined) | -11 | 
CCCCCCCCN1C(=O)[C@H](CC(=O)NCc2cccc3ccccc23)C[C@@]2(C(=O)OC)CCCCC=C12 | -23.6 | 
COc1ccc(OC)c(NC(=O)c2cc(-c3cc(F)ccc3OCC3CCCO3)n[nH]2)c1 (centres undefined) | -1.76 | 
c1cc(-c2ccc3[nH]ccc3c2)n2ccnc2c1 | 0 | 
CC(C)c1cccc(C(C)C)c1Nc1cn[nH]c1 | 13.2 | 
COc1ccc(OC)c(Cc2nnc(CCC(=O)NC3CCCC3)o2)c1 | -5.46 | 
Cc1ccc(C(=O)Nc2nc(-c3ccccc3)ns2)cc1 | -0.0266 | 
CC1CCCN(CCOCCOc2ccccc2-c2ccccc2)C1 (centres undefined) |  | 20.6 µM (active)
CN(c1ccccc1)S(=O)(=O)c1ccc(C(=O)NCCc2ccccc2)cc1 | -4.77 | 
N=C1C(c2nc3ccccc3[nH]2)=C(O)CN1NC(=O)c1c[nH]c2ccccc12 | 11.8 | 
Nc1[nH]c(C(=O)c2ccccc2)c(-c2ccc(Br)cc2)c1C(=O)NC1CC1 | -35 | 
Cc1ccc(N(CC(=O)NCC(C)c2ccccc2)S(=O)(=O)N(C)C)cc1 (centres undefined) | 3.58 | 
COc1ccc(S(=O)(=O)N2CCC(C(=O)NCCC(=O)NCCc3cccc(F)c3)CC2)cc1 | 15.5 | 
CC1(C(=O)NCc2ccco2)Cc2c(-c3ccc4c(c3)OCO4)ccnc2O1 (centres undefined) |  | 2.59 µM (active)
O=C(COC(=O)c1cccc(Cl)c1Cl)NC1CCCCCC1 | 12.9 | 
CN(C)C1=C2C=CC=CC2/C(=C2/C=Cc3ccccc32)C=C1 (centres undefined) | 6.11 | 
C=CCNC(=O)c1ccccc1NC(=O)c1ccc(Cl)c(S(=O)(=O)Nc2cccc(C)c2C)c1 |  | 2.91 µM (active)
CCOC(=O)c1c(C)oc2ccc(OCC(=O)N(CC)CC)cc12 | 0 | 

Structure (SMILES) | activity change, negative = cytotoxicity [%] | Potency
Cc1ccc(Cl)cc1N1CCN(C(=O)C2CCC(CNS(=O)(=O)c3cccs3)CC2)CC1 (centres undefined) |  | 10.3 µM (active)
CC(C)c1cc(C(=O)NC2CCCCCC2)c2ccccc2n1 | -27.2 | 
CC(C)(C)NC(=O)C(CCc1ccccc1)n1c(=O)c(-c2ccccc2)nc2ccccc21 (centres undefined) | -14 | 
Clc1ccc(-c2nnc(SCc3nc4ccccc4s3)o2)cc1 | -2.53 | 
CCc1nc2c(OCc3ccccc3)cccn2c1N(C)C(=O)c1ccco1 | -2.97 | 
CCOc1ncccc1C(=O)Nc1ccc(S(=O)(=O)Nc2nc(C)cc(C)n2)cc1 |  | 20.6 µM (active)
Cc1cc2c(cc1C)NC(c1ccccn1)C1=C(CC(C)(C)CC1=O)N2 (centres undefined) | -1.56 | 
COc1ccccc1CCNC(=O)c1cnccn1 |  | 16.4 µM (active)
CC(=O)C[C@@H]1OC[C@H](C)N1S(=O)(=O)c1ccc(C)cc1 | -6.62 | 
Cc1ccc(C(=O)CSc2nc3ccccc3c(=O)n2N)o1 |  | 11.6 µM (active)
Nc1nc(N)c(N=O)c(N)n1 | 0.0458 | 
CCCOc1ccc(F)cc1-c1cc(C(=O)Nc2ccc(F)cc2)[nH]n1 | -21.7 | 
Cc1ccc(NS(=O)(=O)c2ccc(N/N=C/c3ccccc3OCC(=O)O)c([N+](=O)[O-])c2)c(C)c1 | 11 | 
O=C(NCCc1cccc(F)c1)C1CC(O)CN1C(=O)Nc1ccccc1 (centres undefined) | 23.9 | 
CN1C[C@@H](CO)O[C@@H](n2cnc3c(N4CCN(CCO)CC4)ncnc32)C1 | 7.63 | 
CSCCC(NC(=O)COc1ccccc1)C(=O)N(C)CC(=O)Nc1ccc(C)cc1 (centres undefined) |  | 16.4 µM (active)
CCCNC(=O)c1cc(C2CCCCN2C(=O)OC)on1 (centres undefined) | 6.18 | 
CCOc1ccccc1N1CCN(C(=O)c2ccc3[nH]c(C)c(C)c3c2)CC1 |  | 6.51 µM (active)
OC[C@@H]1CN(Cc2ccc3c(c2)OCO3)C[C@H](n2cnc3c(NCc4ccco4)ncnc32)O1 | 0.266 | 
